Results as given in PubChem BioAssay (Tox21).
A number with no mark means an inactive call. Calls of active or inactive are those of the source. Calls follow the shape of the dose curve; as a rule, active = well fitted curve in the direction sought with a large enough effect in the repeat runs; inconclusive = weak or mixed curves; inactive = flat fitted curve, though single readings scatter.
% is scaled to controls: 0 for no effect and ±100 for the full control effect.

Test: qHTS assay to test for compound auto fluorescence at 590 nm (red) in HEK293 cell free culture (AID 720683)
Settings: cell-free medium autofluorescence, Ex540/Em590 red; series mostly up to 91.3 µM; fluorescence, % of fluorescent control: at the top concentration
Description: U.S. Tox21 Program National Center for Advancing Translational Sciences [NCATS] NIH Chemical Genomics Center [NCGC] U.S. Environmental Protection Agency [EPA] National Institutes of Environmental Health Sciences [NIEHS] National Toxicology Program [NTP] U.S. Food and Drug Administration [FDA] Tox21 Assay Overview: Compound auto fluorescence often interferes with screening of the compound library against various biological targets and signaling pathways. Some of these compounds may have fluorophoric properties. Such properties may interfere with the assay outputs resulting in false positives and/or negatives. To decrease such complications and ensure the compound activities are relevant in terms of biological response, the Tox21 10K compound library was screened for auto fluorescence. From the fluorophores used as reporter signals in our screening assays, the auto fluorescence equivalencies of compounds against three fluorophores have been evaluated: Triamterene, Fluorescein and Rose Bengal sodium for blue, green and red fluorescence, respectively. The fluorescence intensities were measured using Excitation/Emission wavelengths at 405/460nm, 485/535nm and 540/590nm for blue, green and red labels, respectively. This assay includes the red fluorescence data.
Tox21 Assay Protocol Summary: 5 uL of culture medium (DMEM containing 10% FBS) per well was dispensed into black wall/clear bottom 1536-well plates using a Multidrop Combi Dispenser (ThermoFisher Scientific, Waltham, MA). After 23 nL compound or DMSO vehicle was transferred into assay plate by a pintool work station (Kalypsys, San Diego, CA), fluorescence intensities in the assay plates were measured by an Envision (PerkinElmer, Shelton, CT) plate reader using three labels for measuring blue, green and red fluorescence at […] 460, 535 and 590nm respectively.
In the case of `CCOC(=O)C(Cl)C(C)=O` (stereo not given), the “fluorescence, % of fluorescent control” value is reported as -0.0969% [at 95.7 µM]. For `O=C(C(Cl)(Cl)Cl)C(Cl)(Cl)Cl`, the “fluorescence, % of fluorescent control” value was 0.32% [at 95.7 µM]. For `CCC(Br)(CC)C(=O)NC(N)=O`, the “fluorescence, % of fluorescent control” value was 0.0929%. For `II`, the “fluorescence, % of fluorescent control” value was 0.0039%. For `CCOP(=S)(OCC)SCn1nnc2ccccc2c1=O`, the “fluorescence, % of fluorescent control” value was 0.0614%. For `COC(N)=O`, the “fluorescence, % of fluorescent control” value was -0.0221%. With `CCn1cc[n+](C)c1` the outcome was “inactive”. For `CCOP(=S)(OCC)SCSCC`, the “fluorescence, % of fluorescent control” value was 0.363%. With `Clc1cc(C(Cl)(Cl)Cl)cnc1Cl` the “fluorescence, % of fluorescent control” value was -0.204%. For `O=S(=O)(O)C(F)(F)C(F)(F)C(F)(F)C(F)(F)F`, the “fluorescence, % of fluorescent control” value was 0.825%. In the case of `CCOc1nc(F)cc2nc(S(=O)(=O)Nc3c(Cl)cccc3Cl)nn12`, the “fluorescence, % of fluorescent control” value is reported as -0.0406%. For `ClP(Cl)(Cl)(Cl)Cl`, the “fluorescence, % of fluorescent control” value was 0.0981%. With `CC(C)(C)c1cc([N+](=O)[O-])cc([N+](=O)[O-])c1O` the “fluorescence, % of fluorescent control” value was -0.0084%. For `CCCCCCCCOC(=O)c1ccc(C(=O)OCCCCCCCC)c(C(=O)OCCCCCCCC)c1`, the “fluorescence, % of fluorescent control” value was -0.507% [at 95.7 µM]. For `CCCCN=C=O`, the “fluorescence, % of fluorescent control” value was 0.0427%. For `c1cc2ccc3cccc4ccc(c1)c2c34`, the “fluorescence, % of fluorescent control” value was -0.589% [at 95.7 µM]. For `NC(=O)C(Cl)(Cl)Cl`, the “fluorescence, % of fluorescent control” value was 0.0138%. In the case of `CC1C(=O)C[C@]2(C(C)C)C[C@H]12` (stereo not given in full), the “fluorescence, % of fluorescent control” value is reported as -0.0437%. With `O=C(NCc1cccnc1)Nc1ccc([N+](=O)[O-])cc1` the “fluorescence, % of fluorescent control” value was 0.108%. With `C=CC[C@]1(O)CC[C@H]2[C@@H]3CCC4=CC(=O)CCC4=C3C=C[C@@]21C` the “fluorescence, % of fluorescent control” value was -0.468% [at 46 µM]. For `CC1CC(CC2CCC(N)C(C)C2)CCC1N` (stereo not given), the “fluorescence, % of fluorescent control” value was 0.024% [at 95.7 µM]. For `N#CCC#N`, the “fluorescence, % of fluorescent control” value was 0.376%. With `O=C(O)CC(Cl)C(=O)O` (stereo not given) the “fluorescence, % of fluorescent control” value was -0.0084%. With `O=[N+]([O-])c1ccc(F)c([N+](=O)[O-])c1` the outcome was “inactive”. With `CCOP(=O)(OCC)Oc1ccc([N+](=O)[O-])cc1` the outcome was “inactive”. With `CCCCCCCCCC(=O)O[C@H]1CC[C@H]2[C@@H]3CCC4=CC(=O)CC[C@@H]4[C@H]3CC[C@]12C` the “fluorescence, % of fluorescent control” value was 0.0008% [at 46 µM]. With `CO/C=C(/C(=O)OC)c1ccccc1COc1cccc(C(F)(F)F)n1` the “fluorescence, % of fluorescent control” value was -0.0317%. With `CCCCNP(N)(N)=S` the “fluorescence, % of fluorescent control” value was -0.0049%. With `Brc1ccccc1` the “fluorescence, % of fluorescent control” value was 0.0778%. In the case of `OCCCBr`, the “fluorescence, % of fluorescent control” value is reported as -0.37%. With `CCCCC(CC)COP(=O)(Oc1ccccc1)Oc1ccccc1` (stereo not given) the “fluorescence, % of fluorescent control” value was 0.103%. For `O=C(O)C(F)(F)C(F)(F)C(F)(F)C(F)(F)C(F)(F)C(F)(F)C(F)(F)C(F)(F)C(F)(F)C(F)(F)F`, the “fluorescence, % of fluorescent control” value was -0.0703%. In the case of `S=C=NCc1ccccc1`, the “fluorescence, % of fluorescent control” value is reported as 0.0029%. With `CC(C)N(C(=O)COc1nnc(C(F)(F)F)s1)c1ccc(F)cc1` the “fluorescence, % of fluorescent control” value was 0.201%. In the case of `O=C(O)C1(c2ccc3c(c2)OC[C@H](Cc2ccc(-c4ccccc4)cc2)[C@H]3O)CCCC1`, the “fluorescence, % of fluorescent control” value is reported as -0.0138%. In the case of `Clc1ccc(C(OCCN2CCCCC2)c2ccccc2)cc1` (stereo not given), the fluorescence, % of fluorescent control is reported as 0.321% [at 18.6 µM]. For `CC1(C)CCC(Cc2ccc(Cl)cc2)C1(O)Cn1cncn1` (stereo not given), the “fluorescence, % of fluorescent control” value was 0.0118%. With `C=CC(C)=O` the “fluorescence, % of fluorescent control” value was -0.365%. In the case of `CCCCOC(=O)c1ccccc1C(=O)OCc1ccccc1`, the outcome is reported as “inactive”. In the case of `CC(=O)[C@H]1CC[C@H]2[C@@H]3CC[C@H]4C[C@](C)(O)CC[C@]4(C)[C@H]3CC[C@]12C`, the “fluorescence, % of fluorescent control” value is reported as -0.0554% [at 46 µM].
